Sampled rows, rich in hits. Any-hit rate of the full collection: about 1.9%.
BaF3 parental = reduces parental Ba/F3 cell viability, JAK2V617F counter-screen. actives 1.1% (n = 220,000). CellTiter-Glo ATP luminescence. inhibition, % at 5.6 µM;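 active = inhibition above a per-campaign cutoff, the mean inhibition of all tested compounds plus 3 SD, cut at about 27% in these data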;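 also: 0% = DMSO wells and 100% = JAK Inhibitor I control wells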
Ba/F3 V617F tox = reduce viability of Ba/F3 cells dependent on JAK2V617F; AID 1446; inhibition, % at 5.6 µM; actives 1.1% (n = 220,000); Ba/F3 EpoR-JAK2V617F viability, ATP luminescence;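 active = inhibition above the campaign mean plus 3 SD over all tested compounds, cut at about 24% in these data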;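 also: cytokine-independent growth of Ba/F3 cells driven by EpoR plus mutant JAK2; 0% = DMSO-treated cells and 100% = JAK inhibitor I control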
APP 5UTR inh = APP translation inhibition | SH-SY5Y APP 5'UTR-luciferase reporter, luminescence | inhibition, % at 2 µM | actives 0.82% (n = 190,000);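 active = inhibition above a set limit, derived from the sample mean plus 3 SD, cut at about 45% in these data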
KLF5 inhibitor = suppresses KLF5 promoter-driven expression | DLD-1 KLF5 promoter-luciferase reporter, luminescence | inhibition, % at 5 µM | actives 0.23% (n = 290,000) | AID 1700;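 active = inhibition above a per-plate limit of that plate's mean compound inhibition plus 3 SD, cut at about 60% in these data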;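 also: 0% = DMSO wells and 100% = LY294002 at 200 µM; higher means less KLF5 promoter-driven luciferase light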
IEC-6 tox = kills IEC-6 intestinal cells in KLF5 counter-screen. inhibition, % at 5 µM. actives 0.78% (n = 290,000). IEC-6 cytotoxicity, luminescence viability; in the data active = inhibition above about 22%;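 also: 0% = plate median of test compound wells and 100% = cytotoxic reference compound wells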
Numbers without * were called inactive; nt = no result shown.

SMILES	BaF3 parental	Ba/F3 V617F tox	APP 5UTR inh	KLF5 inhibitor	IEC-6 tox
COc1ccc(N2CC(O)(c3ccc(C)cc3)[N+]3=C2CCCC3)cc1 (stereo not given)	50*	45*	8	-16	5
COc1cc(/C=N/NC(=O)C(Cc2c[nH]c3ccccc23)NC(=O)OCC(C)C)cc([N+](=O)[O-])c1OCc1ccccc1 (stereo not given)	100*	95*	-24	-12	3
CCOC(=O)c1c(CS(=O)(=O)c2ccccc2)n(C)c2cc(Br)c(O)cc12	nt	nt	nt	-19	2
Cc1nn(CC(=O)Nc2ccc(Cl)cn2)c(C)c1[N+](=O)[O-]	43*	-1	1	-2	0
O=C(NCc1ccc2c(c1)OCO2)c1cc([N+](=O)[O-])ccc1N1CCCCC1	48*	63*	79*	48	55*
O=C(NCc1ccc(Cl)cc1Cl)C1CCN(S(=O)(=O)c2ccc3c(c2)OCCCO3)CC1	1	-1	-7	-11	1
Cc1sc2ncnc(NCCc3ccc(S(N)(=O)=O)cc3)c2c1C	58*	51*	8	-41	18
COc1cc(Cn2c(-c3nonc3N)nc3ccccc32)ccc1C	3	1	90*	1	10
CC1C/C(=C/c2ccccn2)C(=O)/C(=C/c2ccccn2)C1 (stereo not given)	73*	52*	98*	-16	3
COc1cc(NC(=O)C(C)Oc2ccccc2)c(OC)cc1NC(=O)c1ccccc1 (stereo not given)	nt	nt	nt	-9	9
CN(C)c1ccc(NC2=C(Cl)C(=O)c3ccccc3C2=O)cc1	7	4	94*	-109	25*
CCCCOc1ccc(CSCCN=C(N)N)cc1	76*	38*	-41	-21	2
Cc1ccc(/C=C2\CCC3=C2OC(N)=C(C#N)C3c2ccc(C)cc2)cc1 (stereo not given)	1	-4	47*	-29	-11
NC(=S)N=Nc1c(O)[nH]c2ccccc12	4	1	11	-40	0
CCCN1C(=O)c2cc(C(=O)Nc3ccc(OC)cc3OC)ccc2C1Nc1ccc(OC)cc1OC (stereo not given)	4	1	-9	-21	4
COc1ccc(C(=O)/C=C/C(=O)N(CC(=O)NC2CCCCC2)Cc2ccccc2)c(O)c1	7	-2	73*	-38	-5
CC(C)(C)c1ccc(C(=O)N2CCCCCC2=O)cc1	5	-1	57*	47	0
CCC(=O)Nc1nonc1-c1nc2ccccc2n1Cc1cccc2ccccc12	5	-1	89*	-3	5
COc1ccc(/C(C)=N/NC(=O)c2nnn(-c3nonc3N)c2CN(C)c2ccccc2)cc1	nt	nt	nt	5	1
O=C(NC(=S)NNC(=O)c1ccccc1O)c1cccs1	nt	nt	nt	-4	-11
Cc1ccc(C[n+]2cccc(-c3ccccc3)c2)c(C)c1	69*	77*	-4	-25	13
CC(=O)Nc1nc2cc3c(cc2s1)OCCO3	nt	nt	nt	-36	3
COc1ccc2nc(NC(=O)CN3CCN(C)CC3)sc2c1	3	-2	-1	-51	-2
COc1ccccc1C(=O)NNC(=O)CCC(=O)NCc1ccccc1	nt	nt	nt	-2	-5
Cc1ccc(C)c(C(=O)C(C)Sc2nc3nn(-c4ccccc4)c(=O)c-3c3n2CCCCC3)c1 (stereo not given)	nt	nt	nt	-9	2
SMILES	BaF3 parental	Ba/F3 V617F tox	APP 5UTR inh	KLF5 inhibitor	IEC-6 tox
Cc1ccc(Nc2nc(-c3cccnc3)nc3ccccc23)cc1	30*	49*	nt	0	19
Oc1c(C(c2ccccc2Cl)N2CCCC2)ccc2cccnc12 (stereo not given)	68*	83*	7	73*	12
O=C(NNC(=O)c1cc(C(F)(F)F)cc(C(F)(F)F)c1)c1ccc(Cl)cc1	62*	-4	nt	-16	-1
O=C(NC1CCCC1)C1CCN(C(=O)c2ccc(Cl)cc2Cl)CC1	nt	nt	nt	13	9
CCCCOc1ccc(C(O)C(CN2CCCCC2)c2ccccc2)cc1 (stereo not given)	11	-2	4	-14	-5
O=C(N/N=C/c1ccco1)c1ccc(Br)o1	96*	-5	-2	-52	-1
Cc1ccc(C)c(N2CCN(C(=O)CCS(=O)(=O)c3ccc4c(c3)oc(=O)n4C)CC2)c1	nt	nt	nt	-26	3
CC(C)CNC(=O)c1c(F)c(F)c(F)c(F)c1F	74*	11	-14	-3	-6
O=c1[nH]cnc2c1cnn2Cc1ccccc1Cl	nt	nt	nt	-28	-6
Cc1nc(NC(C)c2ccccc2)c2oc3ccccc3c2n1 (stereo not given)	35*	2	-7	-9	3
O=S(=O)(c1ccc(Br)s1)N1CCC2(CC1)OCCO2	nt	nt	nt	-8	-1
Cc1ccc(NC(=O)Nc2ccnc(-c3cccnc3)n2)cc1	2	3	83*	-33	-3
Cc1cc(C(=O)CS(=O)(=O)c2ccc(F)cc2)cc(C)c1O	nt	nt	nt	-80	-7

Assay outcomes from PubChem BioAssay.
